From PubChem BioAssay (EPA / NIEHS) come the findings set out here.

A structure can be active in one record and inactive in another. Calls of active or inactive are those of the source. The calls were made as follows: active = hit-call score of the fitted dose curve at least 0.9, where 1 is the maximum; inactive = score below 0.9.

As usually defined, the AC50 is the midpoint of the concentration-response curve, whichever way the signal moves.

Read-out in this assay: Thrombomodulin, THBD (gene 7056)
As to the kind of experiment: BSK_CASM3C_Thrombomodulin: BioMAP Diversity Plus: CASM3C Assay for Thrombomodulin Biomarker Activity (AID 2283051).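 Also: thrombomodulin protein level measured by ELISA 24 h after dosing.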 The following applies: primary human coronary artery smooth muscle cells; actives raise or lower the signal.
In the case of `O=C(O)CCCOc1ccc(Cl)cc1Cl`, the result was inactive.

With `O=C(O)C(F)(F)C(F)(F)C(F)(F)C(F)(F)C(F)(F)C(F)(F)C(F)(F)F`, the result was inactive.

With `COc1nn(CSP(=S)(OC)OC)c(=O)s1`, the outcome was inactive.

Turning to `CC1(c2ccc(Oc3ccccc3)cc2)OC(=O)N(Nc2ccccc2)C1=O` (stereo not given), the outcome was inactive.

For `ClC1C(Cl)C(Cl)C(Cl)C(Cl)C1Cl` (stereo not given), the outcome was inactive.

In the case of `N#CN`, the result was inactive.

Consider `COC(=O)c1ccccc1S(=O)(=O)NC(=O)N(C)c1nc(C)nc(OC)n1`, for which the result was inactive.

Take `O=C(NC(=O)c1c(F)cccc1F)Nc1ccc(OC(F)(F)C(F)OC(F)(F)F)c(Cl)c1` (stereo not given): the outcome was inactive.

For the compound `CNC(=O)/C=C(\C)OP(=O)(OC)OC`, the result was inactive.

Take `O=S(=O)(O)C(F)(F)C(F)(F)C(F)(F)C(F)(F)C(F)(F)C(F)(F)C(F)(F)C(F)(F)F`: the outcome was inactive.

In the case of `COc1cc(OC)nc(NC(=O)NS(=O)(=O)c2cc(NC=O)ccc2C(=O)N(C)C)n1`, the result was inactive.

Regarding `O=C(O)COc1ccc(Cl)cc1Cl`, the result was inactive.

With `CC1(C)C(C=C(Cl)Cl)C1C(=O)OC(C#N)c1ccc(F)c(Oc2ccccc2)c1` (stereo not given), the AC50 is 33.8 µM (active).

`CCN(CC)C(=O)SCc1ccc(Cl)cc1`: the result was inactive.

As to `Oc1cc(Cl)ccc1Oc1ccc(Cl)cc1Cl`, the AC50 is 4.67 µM (active) and the result was inactive.

In the case of `Oc1ccc(Cl)cc1Cc1ccccc1`, the outcome was inactive.

Consider `C[C@H]1[C@H](c2ccc(Cl)cc2)SC(=O)N1C(=O)NC1CCCCC1`, for which the AC50 is 14.9 µM (active).

Consider `CC(C)(C)C(O)/C(=C\c1ccc(Cl)cc1Cl)n1cncn1` (stereo not given), for which the AC50 is 15 µM (active).

In the case of `CCC(C)(NC(=O)c1cc(Cl)c(C)c(Cl)c1)C(=O)CCl` (stereo not given), the outcome was inactive.
